High-throughput results (PubChem)
HTT aggregate – mutant huntingtin aggregation inhibition; PC12 HttQ103-GFP aggregates, Acumen cytometry, 40 h; Potency, µM (doses to about 46.1 µM), without a hit: at the highest dose activity change, negative = inhibition, most hits filed as inhibitors; hit rate 1.1% among 220,000; note: % is set by controls: 0 for no effect and ±100 for the full control effect; nearly all actives have a fitted effect of over 60% in size
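PC12 cells stably carrying ecdysone-inducible HTT exon 1 Q103–GFP were induced with tebufenozide (100 nM final) and treated with library compounds in titration. GFP aggregates in lysates were counted by laser scanning cytometry.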
KDM4E inh – inhibitors of human JMJD2E histone demethylase. B2RXH2. JMJD2E catalytic domain, FDH-coupled NADH fluorescence (FDH is formaldehyde dehydrogenase). Potency, µM (top dose mostly 57.1 µM), without a hit: top-dose activity change, negative = inhibition, hits mostly inhibitors. hit rate 1.6% among 230,000. AID 2147; active = well fitted inhibition curve with a large enough effect, not every such curve was filed as active; inconclusive = small, poorly fitted or top-dose-only effect, or another doubt; inactive = no such curve, though single readings can be large or run the other way;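 note: 0% = wells with enzyme and -100% = buffer wells without enzyme; nearly all actives have a fitted effect of over 50% in size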
L3MBTL1 inh – blocks human L3MBTL1; Q9Y468; AlphaScreen L3MBTL1–H3K9me1 peptide binding; Potency, µM (top dose mostly 57.1 µM), for the others: at the top dose activity, negative = inhibition, hits mostly inhibitors; hit rate 0.66% among 230,000; AID 485360; note: % is set by controls: 0 for no effect and ±100 for the full control effect; nearly all actives have a fitted effect of over 60% in size
Target sequence (Q9Y468 whole entry, looked up): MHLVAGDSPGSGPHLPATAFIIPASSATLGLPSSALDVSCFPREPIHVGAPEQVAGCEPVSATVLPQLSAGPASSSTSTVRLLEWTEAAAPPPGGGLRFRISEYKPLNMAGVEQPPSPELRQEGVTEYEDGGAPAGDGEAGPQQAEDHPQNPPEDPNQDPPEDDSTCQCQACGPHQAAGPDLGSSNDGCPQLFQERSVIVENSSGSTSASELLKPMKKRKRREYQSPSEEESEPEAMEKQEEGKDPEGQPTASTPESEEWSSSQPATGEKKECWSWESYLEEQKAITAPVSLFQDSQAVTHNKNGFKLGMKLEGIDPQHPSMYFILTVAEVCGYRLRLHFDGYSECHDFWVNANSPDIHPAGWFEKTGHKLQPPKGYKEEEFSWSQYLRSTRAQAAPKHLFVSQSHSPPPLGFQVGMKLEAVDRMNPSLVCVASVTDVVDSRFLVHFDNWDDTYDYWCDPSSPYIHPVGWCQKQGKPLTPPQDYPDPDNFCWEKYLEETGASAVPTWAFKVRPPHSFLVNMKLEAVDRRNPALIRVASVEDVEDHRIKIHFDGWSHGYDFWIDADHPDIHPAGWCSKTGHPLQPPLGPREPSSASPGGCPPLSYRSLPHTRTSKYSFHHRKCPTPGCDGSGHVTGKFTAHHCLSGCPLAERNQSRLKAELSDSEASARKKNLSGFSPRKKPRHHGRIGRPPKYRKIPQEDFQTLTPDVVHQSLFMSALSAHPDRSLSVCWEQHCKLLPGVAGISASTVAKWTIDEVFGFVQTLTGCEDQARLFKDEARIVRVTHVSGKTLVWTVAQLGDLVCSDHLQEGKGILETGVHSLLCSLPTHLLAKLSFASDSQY
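Read-out is AlphaScreen signal from streptavidin donor and nickel chelate acceptor beads (10 ug/mL final each) bridging L3MBTL1 (50 nM) and biotinylated K9-monomethylated H3(1-15) peptide (75 nM), after 30 min compound exposure at room temperature.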
HTT cytoprotect – Huntington cell model cytoprotection by ATP luminescence; Potency, µM (series often up to 56.4 µM), for the others: cytoprotection (ATP increase), hits mostly activators; AID 1471; PC12 HTT-Q103 induced, cytoprotection, ATP luminescence, 40 h; hit rate 0.14% among 230,000; note: % of control where 0% means no effect; nearly all actives have a fitted effect of over 45% in size
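Compounds were screened for protection of PC12 cells against cell death after tebufenozide induction (100 nM final) of mutant Huntingtin exon 1 (Q103) fused to GFP.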
Active calls of the source: *; ? = inconclusive; · = no result given; ! = not active in a repeat; [ ] = dose if it differs, or a comment. Shown are actives, neighbours in structure and some others; about 1.8% of the full set was active somewhere. Unless noted, calls come from the whole dose curve; as a rule, active = well fitted curve in the direction sought with a large enough effect; inconclusive = small, poorly fitted or top-dose-only effect, or another doubt; inactive = no such curve, though single readings can be large; an effect the other way counts as inactive or inconclusive. Potency is the fitted concentration of half-maximal effect.

SMILES | HTT aggregate | KDM4E inh | L3MBTL1 inh | HTT cytoprotect
CC(C)[C@@H](OCc1ccccc1)[C@H](C)/C=N\OC[C@@H](O)COCc1ccco1 | · | · | · | -5%[10 µM]
COc1ccc(COC(=O)N/N=C2/C[C@@H](O)[C@@H](O)[C@@H]3[C@@H]4C(=O)N(C(C)(C)C)C(=O)[C@H]4CC[C@@H]23)cc1 | · | · | · | -4%[10 µM]
O=C(Cc1ccccn1)c1ccc(Cl)cc1 | · | · | 8% | ·
Oc1ccccc1/C=N/NC(=S)NC1CC2CCC1C2 (stereo not drawn) | 2%[9.22 µM] | 25µM* | ? | 2%[10 µM]
O=C(O)C(Cc1ccccc1)N1C(=O)/C(=C/C=C/c2ccco2)SC1=S (stereo not drawn) | -10%[9.22 µM] | 7.9µM* | 1.3µM* | 19%[10 µM]
O=C(O)C1Cc2[nH]cnc2C(c2ccccc2O)N1 (stereo not drawn) | 14% | 32µM* | 4% | -6%[10 µM]
Cc1noc(C)c1-c1nccc(N2CCNCC2)n1 | · | -20% | · | 11%
CSCCOC(=O)C1=C(C)NC(=O)NC1c1ccc2c(c1)OCO2 (stereo not drawn) | · | · | -6% | ·
CN(C)c1ccc(/C=C/c2ccc3c4ccccc4ccc3[n+]2-c2ccccc2)cc1 | 4µM* | ? | ? | -45%[10 µM]
CC(C)(C)c1ccc(-c2cn(-c3ccc(Br)cc3)c3[n+]2CCCS3)cc1 | 1.3µM* | -1% | 8% | -39%[10 µM]
CCc1ccc(NC(=O)c2noc3c2CCC3)cc1 | 12% | -2% | · | -14%
C=CCOC(=O)N[C@@H](c1cccs1)C(C(C)=O)C(C)=O | · | 0% | · | -40%
Cc1nn(-c2ccccc2)c(Cl)c1/C=N/NC(N)=O | -24%[9.22 µM] | 6% | · | 14%[10 µM]
O=C(Nc1nc2ccc(S(=O)(=O)N3CCCCC3)cc2s1)c1cccnc1 | -12% | -5% | · | -26%
Cc1ncc(CO)c(/C=N/NC(=S)Nc2cccc(Cl)c2)c1O | ? | ? | 14µM* | 16%[10 µM]
Cn1c(N)nc2c(nc(OCc3ccccc3)n2[C@@H]2O[C@H](CO)[C@@H](O)[C@@H]2O)c1=O | · | · | · | 11%[10 µM]
COc1ccc(C(=O)c2ccccc2)c(O)c1 | 11µM*! | 9% | 16% | -34%[10 µM]
CC1CN(S(=O)(=O)c2ccc(C(=O)Nc3nnc(-c4ccc5c(c4)CCCC5)o3)cc2)CC(C)O1 (stereo not drawn) | 3.5µM* | 16% | 9% | -107%
CCOC(=O)c1cnc(-n2nc(C)cc2C)nc1NCCc1ccccc1 | 13µM* | ? | -4% | -70%
c1ccc2c(c1)[nH]c1c(N3CCC4(CC3)OCCO4)ncnc12 | 13µM* | ? | · | -34%
COc1ccc2c(c1)c(C(=O)N/N=C/c1ccc(O)c(O)c1)c(C)n2C | -32% | 14µM* | -4% | -12%[10 µM]
COC(=O)C1(C(C)=O)CC2=CC[C@@H]3C(=O)N(c4ccccc4)C(=O)[C@@H]3[C@@H]2Cc2ccccc2[C@@H]1C[N+](=O)[O-] (stereo partly drawn) | · | 14% | · | -38%
C#CCN[C@@H]1CCc2ccccc21 | 15% | · | · | 18%
COCCNc1cc(-c2ccccc2C)ncn1 | · | · | · | -30%
Cc1cc(C)c2nc(SC(C)C#N)cc(C)c2c1 (stereo not drawn) | -16% | 5% | · | 0.63µM*
SMILES | HTT aggregate | KDM4E inh | L3MBTL1 inh | HTT cytoprotect
O=C(N/N=C/c1ccc2c(c1)OCO2)/C(=C/c1ccc2c(c1)OCO2)NC(=O)c1ccccc1 | 19% | ? | -5% | -10%
CCc1ccc(N=C2NC(=O)/C(=C/c3cc(OC)c(O)c(OC)c3)S2)cc1 | · | · | -5% | ·
CC1(C)O[C@@H]2[C@@H](O1)C(c1ccccc1)(c1ccccc1)OP(=O)(O)OC2(c1ccccc1)c1ccccc1 | · | -15% | · | 23%
CCN1CCN(c2c(/C=C3\SC(=S)N(Cc4ccco4)C3=O)c(C)c(C#N)c(=O)n2C)CC1 | 20%[9.22 µM] | 13µM* | · | 11%[10 µM]
COc1cccc([C@@H]2Oc3ccc(OC)cc3C[C@H]2OC(=O)N[C@H](C)C2CCCCC2)c1 | · | -5% | · | ?
NC1=NC(S)C2N=CN=C2N1 (stereo not drawn) | 16% | · | · | -37%
COc1ccc(/C=N/N2C(=O)CSC2=S)cc1 | -11% | -24% | · | -6%
COc1ccc(OC)c(C2CC(=O)N3CN(c4ccccc4)CSC3=C2C#N)c1 (stereo not drawn) | 9% | ? | · | -23%
CCOC(=O)c1oc2c(O)c(O)ccc2c(=O)c1-c1nncn1-c1ccccc1 | -7% | 7.9µM* | ? | 5%
CC1=C(c2ccc(NN=C(C#N)C#N)cc2)NNC(=O)C1 | 13µM* | · | · | -52%
CC(C)=CCC/C(C)=C/CO/N=C1/C[C@@H](O)[C@@H](O)[C@@H]2[C@H]3C(=O)N(c4ccc(F)cc4F)C(=O)[C@@H]3CC[C@@H]12 | · | · | · | -3%[10 µM]
CC(=O)N1CCc2cc(S(=O)(=O)NC3CCCc4ccccc43)ccc21 (stereo not drawn) | 7.1µM* | -14% | ? | 38%[10 µM]
N[C@@H](Cc1cc(CP(=O)(O)O)cc(-c2ccccc2Cl)c1)C(=O)O | · | -11% | · | 32µM*
C=CCN(c1ccccc1)S(=O)(=O)c1cccc(C(=O)Nc2nc3ccccc3[nH]2)c1 | ? | 28µM* | 0% | -1%[1.9 µM]
COc1ccc(CNC(=O)COC(=O)Cc2ccc(Cl)cc2Cl)cc1 | 0.56µM* | 1% | 40% | -87%[1.9 µM]
c1cncc(CNc2ncncc2-c2ccc3c(c2)OCO3)c1 | · | ? | · | 1%
CCCc1n[nH]c2c1/C(=N/O)CC(c1ccccc1)C2 (stereo not drawn) | -21% | 0% | 2% | -11%[10 µM]
CCc1ccc(-c2nc(CSCC(=O)N3CCN(c4ncccn4)CC3)c(C)o2)cc1 | 11µM* | -17% | -3% | -2%
O=C1NC(=O)/C(=C/c2cccc3ccccc23)S1 | · | · | -6% | ·
O=C(O)COc1cccc(-c2ocnc2-c2nc(-c3ccccc3)c(-c3ccccc3)o2)c1 | · | ? | · | -1%
O=C1c2sc3nc4n(c(=O)c3c2CCC1Br)CCCCC4 (stereo not drawn) | -7% | 18µM* | -8% | -36%
Cc1cc(C)n2cnnc2n1 | 1%[9.22 µM] | ? | -3% | 3%[10 µM]
COc1ccc(-c2cc(C(F)F)n3ncc(C(=O)N4CCc5ccccc54)c3n2)cc1 | 1.6µM* | -19% | -14% | -69%[10 µM]
O=C(Oc1cc2oc(=O)cc(-c3ccccc3)c2cc1Cl)C1CCCCC1 | 7.1µM* | ? | -2% | -27%
NC(=O)c1ccc(C[C@H](C(=O)O)N2C(=O)c3ccc(C(=O)O)cc3C2=O)cc1 | · | · | 10% | ·
CCOC(=O)CC(C(=O)OCC)C1CCCCC1=O (stereo not drawn) | · | -10% | · | 12%
COC(C(=O)C(O)C(C)O)C1Cc2cc3cc(OC4CC(OC5CC(O)C(O)C(C)O5)C(O)C(C)O4)c(C)c(O)c3c(O)c2C(=O)C1OC1CC(OC2CC(OC3CC(C)(O)C(O)C(C)O3)C(O)C(C)O2)C(O)C(C)O1 (stereo not drawn) | 0.22µM* | · | · | -47%
O=C(NC1CCCCCCC1)c1cc(COc2ccc3ncccc3c2)on1 | 3.2µM* | -11% | -14% | -55%
Cc1nc2sc(C(N)=O)c(N)c2c(C)c1CC(=O)c1ccccc1 | 3.5µM* | -10% | · | -41%
